The full list was thinned out, with hits kept by preference.
IMPase cell inh: qHTS Assay for Identifying the Cell-Membrane Permeable IMPase Inhibitors; Inositol monophosphatase 1 (Rattus norvegicus), P97697; CHO-M1 cells, IP1 accumulation, HTRF TR-FRET ratio; inhibition (IP1 accumulation), % at 46.1 µM; 120,000 tested, under 10 active; AID 901, 2007; active = well fitted curve in the direction sought with a large enough effect in the signal ratio, not every such curve was filed as active; inconclusive = small, poorly fitted or top-dose-only effect, or a change in a side signal; inactive = no such curve, though single readings can be large or run the other way; the % refers to the signal ratio;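 also: cells stimulated with carbachol in lithium chloride buffer; plate controls were DMSO basal wells for no effect and reference inhibitor wells for full effect; higher means more IMPase inhibition seen as more IP1 and lower FRET ratio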
Target sequence (P97697 whole entry, looked up): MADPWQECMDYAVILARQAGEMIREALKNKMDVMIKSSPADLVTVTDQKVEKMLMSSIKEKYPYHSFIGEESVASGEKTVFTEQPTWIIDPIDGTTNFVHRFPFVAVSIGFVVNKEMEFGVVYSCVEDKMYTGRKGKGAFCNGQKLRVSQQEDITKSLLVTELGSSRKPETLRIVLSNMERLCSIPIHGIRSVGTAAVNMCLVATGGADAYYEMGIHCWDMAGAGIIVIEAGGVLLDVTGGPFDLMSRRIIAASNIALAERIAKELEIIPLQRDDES
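Seeded CHO-M1 cells were dosed with compound at up to 46 uM, stimulated with carbachol for 30 min, then lysed in IP-One detection reagents. Higher IP1 lowers the TR-FRET signal.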
NPSR antagonist: qHTS Assay for Antagonists of the Neuropeptide S Receptor: cAMP Signal Transduction | Potency, µM (titrated, usually from 38.3 µM), for inactives: top-dose activity change, negative = inhibition, actives largely listed as inhibitors | Q6W5P4 | CHO-NPSR cells, cAMP TR-FRET, antagonist mode | 1% of 220,000 active | AID 1461, 2008; also: potency is read from the fitted curve at half-maximal effect; nearly all actives have a fitted effect of over 50% in size
Target sequence (Q6W5P4 whole entry, looked up): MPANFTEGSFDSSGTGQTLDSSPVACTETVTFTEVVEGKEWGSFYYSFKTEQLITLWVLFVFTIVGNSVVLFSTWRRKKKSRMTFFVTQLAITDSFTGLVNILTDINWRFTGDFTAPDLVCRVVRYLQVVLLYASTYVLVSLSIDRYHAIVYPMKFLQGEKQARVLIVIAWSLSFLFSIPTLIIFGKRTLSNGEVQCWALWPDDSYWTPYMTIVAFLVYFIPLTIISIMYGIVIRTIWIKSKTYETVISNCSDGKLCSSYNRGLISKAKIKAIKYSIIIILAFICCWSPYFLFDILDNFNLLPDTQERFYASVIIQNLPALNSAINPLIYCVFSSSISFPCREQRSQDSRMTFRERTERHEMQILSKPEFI
IMPase Li inh: qHTS Assay for Identifying the Cell-Membrane Permeable IMPase Inhibitors: Potentiation with Lithium; CHO-M1 cells, IP1 TR-FRET (IP-One), carbachol + lithium; Potency, µM (series often up to 59.4 µM), for the others: top-dose activity, negative = IMPase inhibition, most hits filed as inhibitors; 0.35% of 210,000 active; AID 1457, 2008;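 also: IP1 builds up when IMPase is blocked and the TR-FRET signal falls; potency is read from the fitted curve at half-maximal effect; plate controls were basal vehicle for no effect and high inhibitor control for full effect; nearly all actives have a fitted effect of over 50% in size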
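Readout is a homogeneous TR-FRET IP1 immunoassay (Ex 320, Em 665 and 620), where raised cytosolic IP1 lowers signal. Cells were CHO-M1 treated 30 min at 37C with test compounds plus a little lithium; AC50 values came from Hill-equation fitting.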
Active calls of the source: *; u = inconclusive; x = not tested or not shown; [ ] = remark or other dose. Unless noted, calls follow the shape of the dose curve; as a rule, active = well fitted curve in the direction sought with a large enough effect; inconclusive = small, poorly fitted or top-dose-only effect, or another doubt; inactive = no such curve, though single readings can be large; an effect the other way counts as inactive or inconclusive. Unless noted, % is scaled to controls: 0 for no effect and ±100 for the full control effect.

SMILES	IMPase cell inh	NPSR antagonist	IMPase Li inh
C=CCOC(=O)C1=C(C)NC(SCC(N)=O)=C(C#N)C1c1ccc(C)cc1 (centres undefined)	x	11%	x
COc1ccc(N=Cc2sc(O)c3ccccc23)cc1	5[1.84 µM]	13µM*	42%[38.3 µM]
COc1ccccc1N1CCN(C(=O)CSc2ncccc2-c2nc3ccccc3[nH]2)CC1	3	-6%[46.1 µM]	15%[38.3 µM]
COCc1cc(C)nc2sc(C(=O)Nc3ccc(OC(F)(F)F)cc3)c(N)c12	-2	x	x
Cc1ccc(NC(=S)N/N=C/c2c(C)nn(-c3ccccc3)c2N2CCCC2)cc1	-6	-13%[46.1 µM]	x
O=[N+]([O-])c1c(Nc2ccccn2)cc(Cl)c2nonc12	x	10µM*	x
CN(C)CCN1C(=O)C(O)=C(C(=O)c2cc3ccccc3o2)C1c1ccccn1 (centres undefined)	-10	11%[46.1 µM]	u
CCCCNC(=O)CSc1nnc(-c2c[nH]c3ccccc23)n1CC1CCCO1 (centres undefined)	7	-11%[46.1 µM]	32%[38.3 µM]
C#CC(=O)N(c1cccc(OC)c1)C(C(=O)NC1CCCC1)c1cccs1 (centres undefined)	23	4µM*	23%[38.3 µM]
COc1ccc(Oc2nc(SC)nc3ccccc23)cc1	-8[1.84 µM]	-16%[46.1 µM]	10µM*
COc1cc2c(cc1OC)C(c1ccc(-c3ccccc3Cl)o1)=NCC2	15	u	34%[38.3 µM]
Cc1cc(NS(=O)(=O)c2ccc(NC(=O)COc3ccccc3Br)cc2)no1	-6	x	x
COc1ccc(Oc2nc(-c3cccnc3)nc3ccccc23)cc1	x	-35%	x
COCC(=O)Nc1ccc(-c2cn3cccnc3n2)cc1	-25	-9%[46.1 µM]	11µM*
CN(Cc1ccccc1)C(=S)NC(=O)c1ccc(-c2ccccc2)cc1	3	-9%[46.1 µM]	10µM*
O=C(COc1ccc2ccccc2c1Br)NNC(=O)Nc1ccccc1	-18	u	11µM*
Cc1cc(C(C)(C)C)c(OCCCN2CCOCC2)c(C(C)(C)C)c1	x	x	1%
Cc1[nH]c(C)c(CN(C)C)c1CN(C)C	x	x	-12%
COc1ccc(CN(Cc2cccn2C)C(=O)c2cc3cc(OC)ccc3[nH]2)cc1	x	-23%	x
O=C(C1=C(O)C(=O)N(c2ncccn2)C1c1ccc(Cl)c(Cl)c1)c1ccco1 (centres undefined)	8	-16%[46.1 µM]	u
O=[N+]([O-])c1ccc(Cl)c(-c2ccc(/C=N/c3c(-c4ccco4)nc4ccccn34)o2)c1	-1	-17%[46.1 µM]	8%[38.3 µM]
COc1ccc(NC(=O)CN2C(=O)/C(=C3\SC(=S)N(C4CCS(=O)(=O)C4)C3=O)c3ccccc32)cc1 (centres undefined)	x	-1%	x
Cc1ccc(/C=C2/N=C(c3ccccc3)NNC2=O)cc1	x	15%	x
O=C(CSc1ccccc1)Nc1nccs1	x	5%	14%
COCCNc1nc(C)nc2c1nc(-c1ccccc1)n2CCN1CCCC1	x	x	-4%
SMILES	IMPase cell inh	NPSR antagonist	IMPase Li inh
Cc1sc2ncnc(NCC(c3ccco3)N3CCCC3)c2c1C (centres undefined)	21	u	18%[38.3 µM]
N#Cc1sc2nc(-c3cccs3)cc(-c3ccc(F)cc3)c2c1N	x	-30%	-23%
CCn1cc(C(=O)NCC2CCCO2)c(=O)c2cc(S(=O)(=O)N3CCCCCC3)ccc21 (centres undefined)	8	3.2µM*	10%[38.3 µM]
Cc1ccc2cc(CCNC(=O)CC(C)(C)C)c(=O)[nH]c2c1C	u	-44%	13µM*
Nc1nc2c(c(=O)[nH]1)N[C@H](CCNc1ccc(C(=O)O)cc1)CN2	x	x	-3%
CCCNC(=O)c1ccc2c(c1)N=C(CCC)c1ccccc1S2	6	x	x
COc1ccc(C2C(C(=O)c3ccc(C)o3)=C(O)C(=O)N2c2cc(C)on2)cc1OC (centres undefined)	u	8%[46.1 µM]	10µM*
COc1c(C2=CC(=O)N(C)C2=O)c2c(n1C)C(=O)c1ccccc1C2=O	x	x	24%
Cc1nn(C)cc1/C=N/NC(=S)Nc1ccccc1	-3	2µM*	-12%[38.3 µM]
N#Cc1c(-c2ccccc2)nc(SCc2nc(N)nc(N3CCCCC3)n2)[nH]c1=O	-15	6.3µM*	4.5µM*
Cc1ccc(C)c(CN2C(=O)c3ccccc3S(=O)c3ccc(C(=O)N4CCN(c5ccccn5)CC4)cc32)c1 (centres undefined)	x	7.9µM*	20%
CC(=O)O[C@H]1C[C@H]2CC[C@@H]3[C@@H](CC[C@]4(C)[C@H](OC(C)=O)[C@H]([N+]5(C)CCCCC5)C[C@@H]34)[C@]2(C)C[C@H]1[N+]1(C)CCCCC1	7[20.6 µM]	x	-5%
CCSc1nnc(NC(=O)c2ccc3ccccc3n2)s1	u	7.9µM*	0%[38.3 µM]
COc1cc(O)c(C(CCN2CCN(c3ccccc3)CC2)c2ccc3c(c2)OCO3)c(OC)c1 (centres undefined)	x	-43%	x
O=c1cc(-c2ccccc2)oc2ccccc12	x	x	2%
Clc1ccccc1-c1nccc(-n2ccnc2)n1	x	x	7%
CC(=O)c1sc(N/N=C\c2ccccc2O)nc1C	x	1.6µM*	14%
CC[C@H](CO)NCCN[C@@H](CC)CO	-9[20.6 µM]	x	-12%
COc1ccccc1OCCN1CSC(=S)N(C)C1	x	3.2µM*	7%
Cc1c2oc3c(C)ccc(C(=O)N[C@@H]4C(=O)N[C@@H](C(C)C)C(=O)N5CCC[C@@H]5C(=O)N(C)CC(=O)N(C)[C@@H](C(C)C)C(=O)O[C@H]4C)c3nc-2c(C(=O)N[C@@H]2C(=O)N[C@@H](C(C)C)C(=O)N3CCC[C@@H]3C(=O)N(C)CC(=O)N(C)[C@@H](C(C)C)C(=O)O[C@H]2C)c(N)c1=O	-2	x	22%
COc1ccccc1C(c1c(N)n(C)c(=O)n(C)c1=O)C(C)[N+](=O)[O-] (centres undefined)	x	4%	x
Cc1ccc(C)c(/C=C/C(=O)c2ccccc(=O)c2O)c1	x	13µM*	-9%
CSc1ccc(-c2nc3ncccn3c2Nc2ccc(C)c(C)c2)cc1	-4	x	x
COc1ccc(-c2nc(-c3cccc([N+](=O)[O-])c3O)cc(=O)o2)cc1OC	0	7%	-1%
Cc1onc(-c2c(Cl)cccc2Cl)c1C(=O)NN1CCCCCC1	x	-6%	x
SMILES	IMPase cell inh	NPSR antagonist	IMPase Li inh
Cc1ccc(-n2c(=O)c3c4c(sc3n3c(=S)[nH]nc23)CCC4)cc1	x	27%	x
Cc1cccc(OCCN2CSC(=S)N(C)C2)c1	11	6%[46.1 µM]	10%[38.3 µM]
COC(=O)Cc1c(C)c2ccc(OCC(C)=O)c(C)c2oc1=O	8	-20%[46.1 µM]	10%[38.3 µM]
Cc1sc2ccccc2[n+]1CCC(=O)O	x	x	0%
O=C(/C=C/c1ccco1)NC(=S)Nc1nc(-c2ccc(Cl)cc2)cs1	-14	3.2µM*	x
O=C(Nc1nc2ccc(SC(F)F)cc2s1)c1ccc(NS(=O)(=O)c2ccc(F)c(F)c2)cc1	x	13µM*	0%
O=C(Nc1ccc(Cl)c(Cl)c1)Nc1ccc(N2CCCC2)c(S(=O)(=O)Nc2ccccc2Cl)c1	x	-58%	0%
Oc1c(C(c2cccs2)N2CCN(c3ccccc3)CC2)ccc2cccnc12 (centres undefined)	11	16µM*	-7%[38.3 µM]
Cc1c(NC(=O)C(C)(C)Oc2ccc(Cl)cc2)cccc1-c1nc2ncccc2o1	8	x	x
CC(=O)C1=C(O)C(=O)N(Cc2cccnc2)C1c1ccccc1Cl (centres undefined)	-11	u	-19%[38.3 µM]
S=C(S)NCCCn1ccnc1	x	x	2%
O=C(C1=C(O)C(=O)N(c2ncccn2)C1c1ccc(Cl)cc1)c1ccco1 (centres undefined)	u	-2%[46.1 µM]	13µM*
OC(CNCC1CCCO1)Cn1c2ccc(Cl)cc2c2cc(Cl)ccc21 (centres undefined)	7	u	1%[38.3 µM]
COC(=O)Cn1c(=NC(=O)c2nc3ccccc3s2)sc2cc(S(N)(=O)=O)ccc21	x	-39%	-5%
O=C1ON=C(c2ccccc2)/C1=C/c1ccc(OS(=O)(=O)c2ccccc2)cc1	x	6.3µM*	4%
COc1ccc(-c2ccccc2[C@H]2[C@@H]3C=CC[C@@H](C)[C@@H]3C(=O)N2Cc2ccccc2)cc1	x	x	13%

Compound activity as filed in PubChem BioAssay.
